# Reference: ChEMBL document CHEMBL3988442, “University of Dundee, Small-Polar-MMV Screening Library” (2021)
# Hit rate of the full screen: of about 38,000 compounds, about 1,200 (3.2%) showed an effect of 50% or more. The median lay at about -58%. The sample as a whole holds a higher share of strong results than the screen did.
# Test system: Plasmodium falciparum
# Experiment: Calibr Malaria Delayed Death Assay SOP
# Format: functional, organism-based
# Set-up: scale not given: in the data most compounds retested in dose-response had high values
# Conditions: concentration 4.99e-06 (unit not given; other assays of the set use mol/L)
row,Structure (SMILES),Percent Effect
1,OCCN1CCN(CC(O)c2cc(Cl)ccc2Cl)CC1 (stereo not drawn),-5.982%
2,COc1cccc([C@@H]2CCN(Cc3cn(C)c4ccccc34)C[C@H]2O)c1,77.7%
3,COc1ccc(C2CCCN2C(=O)NCCCn2cccn2)cc1 (stereo not drawn),-95.69%
4,CCN1CCCC1CN(CCN(C)C)S(=O)(=O)c1cccc(C#N)c1 (stereo not drawn),58.76%
5,COc1ccc(CN(C)CC(=O)c2ccc3[nH]c(=O)[nH]c3c2)cc1F,-24.42%
6,CCC(NCc1ccccc1Cl)c1ccccc1OCC(=O)NC (stereo not drawn),73.2%
7,O=C(NC[C@H]1CCCC[C@H]1O)c1ccc2nc(-c3ccco3)[nH]c2c1,-121.1%
8,Fc1ccc(C2(CNCCc3cccs3)CCOC2)cc1 (stereo not drawn),43.71%
9,Cc1oc(-c2cc(F)cc(F)c2)nc1CN1C[C@@H](C)NC[C@@H]1C,59.48%
10,O=C(NCc1nnc2n1CCCC2)c1cn(-c2ccccc2)nn1,-72.42%
11,Cc1cc(C[C@@H]2COC[C@@H]2NC(=O)Cn2c(=O)oc3ccccc32)on1,-110.9%
12,Cc1ccnn1CCN1CCCC2(CCC(=O)N(C3CCCC3)C2)C1 (stereo not drawn),-99.39%
13,Cc1noc(CN(C)CC2CCCN(CCc3ccc(Cl)cc3)C2)n1 (stereo not drawn),-81.63%
14,CC(C)CNC(=O)N1C[C@H]2C[C@H](C(=O)NCc3ccccc3)[C@@H](C1)O2,-25.06%
15,Cn1cccc1C(=O)NCc1cn2c(n1)CN(CC1CCOCC1)CC2.O=C(O)C(F)(F)F,-71.57%
16,Cc1cccc(CN(C(=O)CCn2cncn2)C(C)C)c1,-52.83%
17,Cc1ccc(N2CCO[C@H]3CN(Cc4cccs4)C[C@H]32)nn1.O=C(O)C(F)(F)F.O=C(O)C(F)(F)F,-16.91%
18,O=C(COCC1CCCO1)N(Cc1cccnc1)c1ccc(F)cc1 (stereo not drawn),-38.29%
19,CCOCC(=O)N1CCC(C2CCN(Cc3ccc(Cl)cc3)C2)CC1 (stereo not drawn),-3.864%
20,O=C(NCCC1CCN(CC(F)(F)F)CC1)C1CCCO1 (stereo not drawn),-133.7%
21,CC(C)NC(=O)CC1COC2(CCN(Cc3cccs3)CC2)C1.O=C(O)C(F)(F)F (stereo not drawn),-6.903%
22,COc1ccc2oc(C(C)NC(=O)NCc3noc(C)n3)c(C)c2c1 (stereo not drawn),-10.38%
23,CCN(Cc1nc(COC)no1)C(=O)CCn1c(C)cc2ccccc21,5.524%

row,Structure (SMILES),Percent Effect
1,Cc1cccc(C(=O)Nc2cccc3c2CCCC3)n1,-261.8%
2,CN1CC2(CCN(c3ncnc4c3CCNC4)CC2)OC1=O,-26.92%
3,Cn1nc(CN2CCCCC2)c2c1CN(C(=O)c1ccoc1)C2,14.54%
4,COc1cc(CNCC(O)c2ccccc2)cc2c1OCO2.Cl (stereo not drawn),59.91%
5,O=C(c1ccc2[nH]c(=O)[nH]c2c1)N1CCC(Nc2cccnn2)CC1,-46.87%
6,Cc1cccc(C)c1OC1CN(C(=O)C2CCN(C(=O)N(C)C)CC2)C1,-10.34%
7,CN1CCC(N(C)C[C@H]2CC[C@@H](Cc3ccc4occc4c3)O2)CC1,85.36%
8,Cc1cc(CN2CCC(C3CCN(Cc4cccnc4)CC3)C2)[nH]n1 (stereo not drawn),8.003%
9,CC(=O)c1ccc(CNC(=O)c2c(C)cc(C)cc2C)nc1C,-62.27%
10,CO[C@@H]1CCN(Cc2nccs2)C[C@@H]1Cc1ccccc1.O=C(O)C(F)(F)F,-15.24%
11,Cc1ccc(S(=O)(=O)N2CCC(S(C)(=O)=O)CC2)cc1C,-5.803%
12,Cc1ncc(CNC(=O)CCc2ccccc2F)c(C2CCCN2C)n1 (stereo not drawn),-31.11%
13,CN(C)c1cc(CNC(=O)c2n[nH]c(=O)c3ccccc23)ccn1,-121.9%
14,COCC(=O)NC1CC2(CCN(CCO)CC2)c2ccccc21.O=C(O)C(F)(F)F (stereo not drawn),-47.31%
15,Cc1cc(F)ccc1N1CCCC(NC(=O)CCCn2ccnc2)C1 (stereo not drawn),-46.83%
16,COc1ccc(CNC(C)c2ccccc2Cl)c(OC)c1OC.Cl (stereo not drawn),74.88%
17,COc1cc(OC)nc(N2CCCC(c3nccn3CCN(C)C)C2)n1 (stereo not drawn),-26.11%
18,CCNC(=O)c1ccc(N2CCCC(c3nccn3C(C)C)C2)nc1 (stereo not drawn),-31.13%
19,CNS(=O)(=O)c1cccc(C(C)NCc2ccccc2OC)c1 (stereo not drawn),86.21%
20,Cc1cccc(C2(C(=O)NCC3CN(C)CCO3)CC2)c1 (stereo not drawn),-0.8202%
21,O=c1n(Cc2ccccc2F)nc2ncccn12,-19.66%
22,CCS(=O)(=O)N1Cc2ncn(CC3CC3)c2C(COCC2CC2)C1.O=C(O)C(F)(F)F (stereo not drawn),-83.39%
23,Cc1ccc(C)c(OC2CCN(C(=O)NCC(=O)N3CCCC3)CC2)c1,-83.87%

row,Structure (SMILES),Percent Effect
1,COc1ccc(C(=O)CCC(=O)NCc2ncc(C)s2)cc1F,-71.69%
2,c1ccc2oc(CCCN3CCc4cncnc4C3)nc2c1,-82.49%
3,CN(C)C1(CNC(=O)c2c(O)cc(Cl)cc2Cl)CCOCC1,-157.7%
4,CC(C)Oc1ncnc2c1CCN(Cc1ccco1)CC2.O=C(O)C(F)(F)F,60.03%
5,CCCN(CCn1c(=O)oc2ccccc21)CC1CC1,13.79%
6,O=C(Nc1cn[nH]c1)N1CCN(CCSc2ccccc2)CC1,-6.157%
7,O=C(NCCc1c[nH]c2ccc(F)cc12)C1(n2cnnn2)CCCCC1,0.821%
8,CC1CCCN(CCNC(=O)c2ccn(-c3ccc(F)cc3)n2)C1 (stereo not drawn),48.64%
9,Cc1ccc(N(CC(=O)N2CCCCC2)C(=O)C2CCCO2)cc1 (stereo not drawn),-77.19%
10,CNC(=O)NCC1CCC2(CCN(C(=O)c3ccccn3)CC2)CO1.O=C(O)C(F)(F)F (stereo not drawn),-170.4%
11,COc1cccc(C2(C(=O)NC3CCc4nccn4C3)CCCC2)c1 (stereo not drawn),52%
12,Cn1ccc2ccc(C(=O)N3CCN(C(=O)OC(C)(C)C)CC3)cc21,4.042%
13,O=C(O)C(F)(F)F.O=C(c1ncccn1)N1C[C@H]2CCC[C@@]2(COc2ccccn2)C1,12.48%
14,O=C(NCc1cc2n(n1)CCCNC2)C1(c2ccccc2)CCCCC1,72.51%
15,CC(c1cccc(O)c1)N(C)S(N)(=O)=O (stereo not drawn),-84.23%
16,CNS(=O)(=O)C1CCN(c2cc(C(C)C)nc(C(C)C)n2)C1 (stereo not drawn),-29.56%
17,Cc1ccc(CN(C)C(=O)c2n[nH]c(N)c2-c2ccccc2)o1,-66.55%
18,CN(C)c1ncccc1CNS(=O)(=O)c1cc(F)ccc1F,-126.3%
19,O=C(Cn1ccc2ccccc21)NC[C@@H]1CCCN2CCCC[C@H]12,-17.29%
20,Cc1c(C(=O)NCC2CCN(C)C2)n(C)c2c(C)cccc12 (stereo not drawn),8.044%
21,CNc1cncc(C2CCCN2Cc2cccc(C)n2)n1 (stereo not drawn),-46.34%
22,CCN(CC)Cc1nnc2sc(-c3cc(C(C)C)[nH]n3)nn12,-70.51%
